Reference: ChEMBL document CHEMBL4888484, “Replenishing the malaria drug discovery pipeline: Screening and hit evaluation of the MMV Hit Generation Library 1 (HGL1) against asexual blood stage Plasmodium falciparum ,using a nano luciferase reporter read-out” (2022)
Values joined by “and” are separate entries in the source; they are usually repeats but may differ in a detail not shown here. Equal values may be shown once. Hit rate of the full screen: of about 150,000 compounds, about 540 (0.36%) showed an effect of 50% or more. The entries come from a sample that favours strong results as a whole.

System: Plasmodium falciparum
Experiment: Primary screen in NF54 nanoGlo assay, in single point, at 2uM, 72h; a lower Z score goes with more inhibition
Assay type: functional, Erythrocyte
Conditions: timepoint 72 hour

Row | Structure (SMILES) | % Inhibition [%] | Z score | Z score (2 µM)
1 | Nc1ccc(F)cc1NC(=O)c1coc(-c2ccccc2)n1 | -10 | 1.7 | 
2 | Nc1c(Br)cc2oc(-c3ccc4ccccc4c3)nc2c1Br | 36 | -1.3 | 
3 | COc1ccc(S(=O)(=O)N2CCOC[C@H](Oc3ccccc3)C2)cc1 | 31 | -3.47 | 
4 | Cc1nccc(-c2cc(O)cc(CC[C@H]3CCCCN3)c2)n1 | -12 | 2.52 | 
5 | O=C(NCc1n[nH]c(=O)[nH]1)c1ccc(Br)c(F)c1 | -6 | 0.79 | 
6 | Cc1cnc(NC(=O)c2cccc3ccccc23)s1 | -12 | 2.18 | 
7 | Cc1ccccc1CNC1C(=O)NCCC1C (configuration not stated) | 74 | 1.17 | 
8 | CCCC1CCC(c2ccc(OC(=O)c3cccc(C(=O)OC)n3)cc2)CC1 (configuration not stated) | -10 | 1.93 | 
9 | Cc1cc(=O)n(CC(=O)N2CCCC[C@@H]2CCc2ccccc2)nc1C | -18 | 3.31 | 
10 | Cn1c(=O)c2c(-c3ccc(Br)cc3)n(-c3ccccn3)cc2n(C)c1=O | -5 | 0.83 | 
11 | O=S(=O)(Nc1cccc2cccnc12)c1cccs1 | 55 | -5.93 | 
12 | O=C(NCCOc1ccccc1)c1ccc(C(=O)NCCOc2ccccc2)s1 | 56 | -0.3 | 
13 | CCC(C)(CC)[C@@](O)(C#CC[N+]1(Cc2ccccc2Cl)CCCCC1)c1ccccc1 | 39 | -4.45 | 
14 | Cc1nn(C)c(Cl)c1C(=O)Nc1ccc2ccccc2c1 | 10 | -1.64 | 
15 | CN(C)c1ccccc1NC(=O)Cn1ccc(=O)[nH]c1=O | -5 | 0.92 | 
16 | CCOCCC1CCN(C(=O)c2cccc(-n3cccn3)n2)CC1 | -15 | 1.43 | 
17 | CCCc1nc2ncnn2c(O)c1NC(=O)Nc1ccccc1Br | 2 | -0.44 | 
18 | CC(C)Oc1ccc(-c2cc(C(F)(F)F)n3nc(-c4ccccc4)c(-c4ccccc4)c3n2)cc1 | -15 | 1.87 | 
19 | CCCCN(CC)C(=O)Nc1cc(Cl)c(OC)cc1OC | 1 | -0.07 | 
20 | C[C@@H]1CC[C@H](CO)N1C(=O)Cc1cccc(C(F)(F)F)n1 | 3 | -0.37 | 
21 | CN1CC[C@@H](CNC(=O)c2ccnc3c2ncn3C)[C@@H]1c1cccnc1 | 1 | -0.18 | 

Row | Structure (SMILES) | % Inhibition [%] | Z score | Z score (2 µM)
22 | COC(=O)c1ccc(C[N+]2(C[C@H]3COC4(CCCCC4)O3)CCCC2)cc1 | -5 |  | 0.44 and 0.65
23 | Cc1cc(C(=O)N2CCC[C@H](C(=O)c3ccc4c5c(cccc35)CC4)C2)nc(N)n1 | -4 | 0.45 | 
24 | CCn1c(-c2cc(NC(=O)c3cc(C)cc(C)c3)[nH]n2)cc2ccc(OC)cc21 | 17 | -1.96 | 
25 | CCN(C)C1(CNC(=O)c2ccc(-c3cnccn3)cc2)CCCC1 | -14 | 2.04 | 
26 | CCOc1ccc(-[n+]2cc(-c3ccccc3)n3c2CCC3)cc1 | 68 | -6.48 | 
27 | Cc1ccc(C(N)=O)c(NCC2(N3CCN(C)CC3)CCCC2)n1 | -17 | 1.6 | 
28 | CCC(CC)n1nc(C(=O)NCC23CCCN2CCC3)cc1C | -15 | 2.13 | 
29 | O=C(Cn1cc2c(n1)CCCCCC2)NCCc1ccc(Cl)cc1 | 6 | -0.96 | 
30 | Cc1noc(C)c1C(=O)N1CCC[C@H](Oc2ncc(Cl)cn2)C1 | -3 | 0.45 | 
31 | Cc1cc(C)c2c(c1)N(C(=O)Cc1cnccc1C)CCO2 | -7 | 0.88 | 
32 | Cc1noc2ncnc(N3CCCC[C@H]3c3nccs3)c12 | -7 | 0.7 | 
33 | COc1nc(N[C@H]2CCCN(C)C2)ncc1F | 3 | -0.5 | 
34 | Nc1nn2cc(-c3cc4ccccc4o3)nc2c2ccccc12 | -6 | 1.22 | 
35 | Oc1ccccc1C1=NN[C@@](O)(C(F)(F)C(F)F)C1 | -6 | 0.8 | 
36 | CCOC(=O)CCn1cc(F)c(=O)[nH]c1=O | 74 | -6.55 | 
37 | O=C1C[C@@H](c2ccccc2)N(Cc2ccncc2)CCCNCCN1 | -9 | 1.07 | 
38 | Oc1nc(-c2cccnc2)sc1-c1ccccc1 | -2 | 0.32 | 
39 | CCc1ccccc1Nc1c2c(nc3ccccc13)CCCC2 | 9 | -1.19 | 
40 | CN1C(=O)[C@@H]2CCCCN2c2ccc(C(=O)N3CCN(C(=O)c4ccco4)CC3)cc21 | 1 | -0.14 | 
41 | Clc1ccc(C[n+]2ccc(-c3nc4ccccc4o3)cc2)c(Cl)c1 | 79 | -11.4 | 
42 | CN(C)c1nc(N[C@H]2CCS(=O)(=O)C2)ncc1F | -3 | 0.33 | 

Row | Structure (SMILES) | % Inhibition [%] | Z score | Z score (2 µM)
43 | COc1cccc(S(=O)(=O)N2CCC(c3cc(N)on3)CC2)c1 | 19 | -2.95 | 
44 | O=C(CC(F)(F)F)N1CCC[C@H](Oc2ncccn2)C1 | 14 | -1.95 | 
45 | CCOc1cc(CNC2CCCC2)cc(Br)c1OCC(=O)Nc1ccccc1OC | -12 | 1.42 | 
46 | O=C1N[C@@H](c2cccc(OCc3ccccc3)c2)Nc2c1sc(=S)n2-c1ccccc1 | -12 | 1.31 | 
47 | COc1cccc(N2C(=O)C[C@]3(CC3(c3ccccc3)c3ccccc3)C2=O)c1 | 35 | -0.08 | 
48 | COCC(=O)N1CCc2cc3ccc2[C@@H]1c1cccc(c1)OCCCNC(=O)c1cc(ccc1O)O3 | -2 | 0.47 | 
49 | CCc1ccc(-c2cc3n(n2)C[C@@](C)(C(=O)NC2CCCCCC2)N(c2ccc(F)cc2)C3=O)cc1 | 0 | 0.02 | 
50 | CNC(=O)CCCN(C)c1ccnc2cc(Br)cnc12 | -9 | 1.06 | 
51 | CC(=O)Nc1ccc(-c2cn3c4ccccc4ccc3[n+]2C)cc1 | 87 | -10.86 | 
52 | O=C(Nc1cccnc1)c1cccc(Oc2cccc(C(F)(F)F)c2)c1 | -13 | 1.85 | 
53 | COc1ccccc1CN1COc2cc3c(cc2C1)OCO3 | 56 | -4.75 | 
54 | Cc1ccc(Cl)cc1N1CCN(C(=O)N2CCC(C)CC2)CC1 | 0 | -0.01 | 
55 | CCn1nc(-n2cnnc2)c(NS(=O)(=O)c2ccc(C)cc2)c1C | -9 | 1.53 | 
56 | CC(=O)Oc1ccc(N2C(=O)[C@@H]3[C@H](Cc4ccccc4)N[C@]4(C(=O)Nc5c4ccc(Cl)c5C)[C@@H]3C2=O)cc1 | -4 | 0.38 | 
57 | Fc1cnc(OC2Cc3ccccc3C2)nc1 | 60 | -5.26 | 
58 | NC(=O)NCCC[C@@H]1NC(=O)[C@H](Cc2ccccc2)NC1=O | -12 | 1.78 | 
59 | C[C@@H](CNc1cnc2ccccc2n1)N1CCOCC1 | 20 | -2.58 | 
60 | COc1cc(C(=O)Nc2nc(C)nn2C)ccc1Cl | -9 | 1.22 | 
61 | CCC(CC)N(Cc1ccc2c(c1)OCO2)C(=O)Cc1cccnc1 | 23 | -2.95 | 
62 | C[n+]1ccccc1/C=C/c1c[nH]c2ccccc12 | 91 | -8.06 | 
63 | O=c1c2ccoc2ccn1Cc1ccc(OC(F)F)cc1 | -8 | 0.89 | 

Row | Structure (SMILES) | % Inhibition [%] | Z score | Z score (2 µM)
64 | CCOc1ccc(NC(=O)Cc2c(O)nc3ccccc3c2O)cc1 | -9 | 1.39 | 
65 | Cc1cccc(OCC(=O)Nc2cc(-c3noc(C)n3)sc2C)c1 | -14 | 2.32 | 
66 | CC(C)c1nc(C(=O)Nc2[nH]c(=O)ncc2F)cs1 | 88 | -15.46 | 
67 | CCc1ccc(NC(=O)[C@H](C)N2CCC(NS(=O)(=O)c3cccs3)CC2)cc1 | 76 | -7.11 | 
68 | O=C(NC1CC1)c1ccccc1C(=O)c1ccc(F)cc1 | -8 | 1.02 | 
69 | COc1ccc(N2CCN(C(=O)c3ccn4c(-c5ccccc5)nnc4c3)CC2)cc1 | -3 | 0.29 | 
70 | O=C(c1ccc(-c2cn(-c3ccccc3)cn2)cc1)N1CCOC[C@@H](O)C1 | 5 | -0.8 | 
71 | CCc1ccc(NC(=O)c2sc3nc(C)c(C(=O)Nc4ccc(C)cc4C)c(-c4ccccc4Cl)c3c2N)cc1 | 40 | -2.96 | 
72 | O=C(Nc1cccc2cccnc12)c1csnn1 | 6 | -1.1 | 
73 | COc1ccc(C(=O)Nc2ccc3nc4c(c(Nc5ccc(OC)c(OC)c5)c3c2)CCCC4)c(OC)c1 | -8 | 0.97 | 
74 | Cc1ccccc1Cn1cnc2c1c(=O)n(C1CC1)c(=O)n2-c1ccccc1C | 5 | -0.48 | 
75 | CC[C@H](C)NC(=O)c1sc2nc(C)c(C(=O)Nc3ccc(C)cc3C)c(-c3cccs3)c2c1N | 17 | -2.61 | 
76 | CCc1nc(CCNC(=O)Cc2sc(N)nc2C)no1 | -22 | 2.33 | 
77 | CC1CN(C(=O)c2cc(F)cc3c(=O)c4cc(F)ccc4[nH]c23)CC(C)O1 (configuration not stated) | -10 | 1.65 | 
78 | Cc1cc(=O)c(C(=O)Nc2ccnc(NC(=O)OC(C)(C)C)c2)c[nH]1 | -2 | 0.38 | 
79 | COc1ccc(-c2n[nH]c3c2C(=O)C[C@@H](c2ccccc2)C3)cc1 | -5 | 0.48 | 
80 | Cc1nnc(CN(C)Cc2ccc3ccccc3n2)o1 | -21 | 2.06 | 
81 | O=C(NCCn1c(=O)[nH]c2ccsc2c1=O)c1ccccc1Cl | -10 | 1.7 | 
